The record followed here is PubChem BioAssay (EPA / NIEHS).

Read-out in experiment [1]: flavin-containing dimethylaniline monooxygenases 3 (FMO3), FMO3 (gene 2328)
In words: LTEA_HepaRG_FMO3: Life Technologies and Expression Analysis (LTEA) Assay for flavin-containing dimethylaniline monooxygenases 3 (FMO3) using HepaRG (AID 2283453). The settings on record: mRNA level, 48 h; actives raise or lower the signal. An outline of the steps:
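Differentiated HepaRG cells in serum-free induction medium, exposed 48 h in duplicate to 8 half-log concentrations up to 100 uM in 0.5% DMSO. FMO3 mRNA by qRT-PCR, normalized to ACTB, GAPDH, POLR2A; bidirectional fit vs DMSO.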

Read-out in experiment [2]: Cytochrome P450 (CYP1A1), CYP1A1 (gene 1543)
Briefly: LTEA_HepaRG_CYP1A1: Life Technologies and Expression Analysis (LTEA) Assay for Cytochrome P450 (CYP1A1) using HepaRG (AID 2283454). The settings on record: mRNA level, 48 h; actives raise or lower the signal. An outline of the steps:
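Differentiated human HepaRG cells, after 48 h plating, exposed in duplicate for 48 h in serum-free induction medium to 8 half-log concentrations up to 100 uM in 0.5% DMSO. CYP1A1 mRNA by qRT-PCR, normalized to ACTB/GAPDH/POLR2A; bidirectional fit versus DMSO.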

Read-out in experiment [3]: CFLAR gene, CFLAR (gene 8837)
Briefly: LTEA_HepaRG_CFLAR: Life Technologies and Expression Analysis (LTEA) Assay for CFLAR gene using HepaRG (AID 2283455). As to conditions: mRNA level, 48 h; actives raise or lower the signal. An outline of the steps:
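HepaRG, 48 h exposure, 8-pt conc-response (100 uM top, half-log), 0.5% DMSO vehicle, duplicates. CFLAR expression by qRT-PCR; ACTB/GAPDH/POLR2A normalization; gain or loss fit vs DMSO baseline.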

Read-out in experiment [4]: Forkhead box O1 (FOXO1), FOXO1 (gene 2308)
In words: LTEA_HepaRG_FOXO1: Life Technologies and Expression Analysis (LTEA) Assay for Forkhead box O1 (FOXO1) using HepaRG (AID 2283456). As to conditions: mRNA level, 48 h; actives raise or lower the signal. In short, it runs like this: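 Readout is FOXO1 transcript level by multiplexed qRT-PCR against three housekeeping genes, curve-fitted in both directions relative to 0.5% DMSO vehicle. Human HepaRG cultures received chemicals for 48 h, up to 100 uM in half-log steps.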

Read-out in experiment [5]: growth arrest and DNA damage 45 (GADD45A), GADD45A (gene 1647)
Briefly: LTEA_HepaRG_GADD45A: Life Technologies and Expression Analysis (LTEA) Assay for growth arrest and DNA damage 45 (GADD45A) using HepaRG (AID 2283458). The settings on record: mRNA level, 48 h; actives raise or lower the signal. An outline of the steps: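 Cells plated and cultured 48 h, switched to serum-free induction medium, then dosed for 48 h (100 uM top, half-log dilutions, 0.5% DMSO). RNA was isolated and transcript measured by Fluidigm qRT-PCR.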

Read-out in experiment [6]: Forkhead box O3 (FOXO3), FOXO3 (gene 2309)
Briefly: LTEA_HepaRG_FOXO3: Life Technologies and Expression Analysis (LTEA) Assay for Forkhead box O3 (FOXO3) using HepaRG (AID 2283459). The settings on record: mRNA level, 48 h; actives raise or lower the signal. In short, it runs like this: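 HepaRG, 48 h post-dose; 8 conc., half-log from 100 uM, 0.5% DMSO, duplicates; serum-free induction medium. Readout: FOXO3 mRNA, TaqMan qRT-PCR, housekeeping-normalized. Bidirectional curve fit vs DMSO baseline.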

Read-out in experiment [7]: ABC Transporter (ABCB1), ABCB1 (gene 5243)
Briefly: LTEA_HepaRG_ABCB1: Life Technologies and Expression Analysis (LTEA) Assay for ABC Transporter (ABCB1) using HepaRG (AID 2283460). As to conditions: mRNA level, 48 h; actives raise or lower the signal. An outline of the steps: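 Expression of ABCB1 was quantified by qRT-PCR against three housekeeping genes after human HepaRG cultures received test chemicals for 48 hours. Concentrations spanned eight half-log steps topping at 100 uM in 0.5% DMSO; gain or loss of signal was fitted relative to vehicle.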

Read-out in experiment [8]: growth arrest and DNA damage 45 (GADD45B), GADD45B (gene 4616)
In words: LTEA_HepaRG_GADD45B: Life Technologies and Expression Analysis (LTEA) Assay for growth arrest and DNA damage 45 (GADD45B) using HepaRG (AID 2283461). As to conditions: mRNA level, 48 h; actives raise or lower the signal. In short, it runs like this:
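Differentiated human HepaRG cells in serum-free induction medium exposed 48 h in duplicate to eight concentrations, top 100 uM, half-log steps, 0.5% DMSO. GADD45B mRNA by TaqMan qRT-PCR, normalized to ACTB, GAPDH, POLR2A; bidirectional fit versus DMSO.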

Read-out in experiment [9]: ABC Transporter (ABCC3), ABCC3 (gene 8714)
Briefly: LTEA_HepaRG_ABCC3: Life Technologies and Expression Analysis (LTEA) Assay for ABC Transporter (ABCC3) using HepaRG (AID 2283462). The settings on record: mRNA level, 48 h; actives raise or lower the signal. An outline of the steps:
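Differentiated human HepaRG cells exposed 48 h in serum-free induction medium, 0.5% DMSO vehicle, 8-point half-log series to 100 uM in duplicate. ABCC3 mRNA by qRT-PCR, normalised to ACTB, GAPDH, POLR2A; bidirectional fit vs DMSO.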

Read-out in experiment [10]: ABC Transporter (ABCB11), ABCB11 (gene 8647)
In words: LTEA_HepaRG_ABCB11: Life Technologies and Expression Analysis (LTEA) Assay for ABC Transporter (ABCB11) using HepaRG (AID 2283463). The settings on record: mRNA level, 48 h; actives raise or lower the signal. An outline of the steps: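 ABCB11 transcript levels are read by Fluidigm TaqMan qRT-PCR after 48 h chemical treatment of human HepaRG cells. Concentrations span 100 uM downward in half-log steps with 0.5% DMSO; gain or loss is fitted against DMSO controls.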

Read-out in experiment [11]: ABC Transporter (ABCC2), ABCC2 (gene 1244)
In words: LTEA_HepaRG_ABCC2: Life Technologies and Expression Analysis (LTEA) Assay for ABC Transporter (ABCC2) using HepaRG (AID 2283464). As to conditions: mRNA level, 48 h; actives raise or lower the signal. In short, it runs like this: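 Differentiated HepaRG cells in serum-free induction medium exposed 48 h to eight half-log concentrations up to 100 uM, 0.5% DMSO, in duplicate. ABCC2 mRNA measured by qRT-PCR (TaqMan, Fluidigm), normalized to ACTB, GAPDH and POLR2A. Fitted in both directions against DMSO.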

Read-out in experiment [12]: Broad substrate specificity ATP-binding cassette transporter ABCG2 (Homo sapiens) (UniProt Q9UNQ0)
In words: LTEA_HepaRG_ABCG2: Life Technologies and Expression Analysis (LTEA) Assay for ABC Transporter (ABCG2) using HepaRG (AID 2283465). As to conditions: mRNA level, 48 h; actives raise or lower the signal. An outline of the steps:
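Read-out is ABCG2 mRNA induction or loss quantified by qRT-PCR after 48 h chemical treatment of human HepaRG cells, normalized to three housekeeping genes. Concentrations reached 100 uM top in half-log steps; fitting was bidirectional against 0.5% DMSO.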

Read-out in experiment [13]: ATP-citrate lyase (ACLY), ACLY (gene 47)
In words: LTEA_HepaRG_ACLY: Life Technologies and Expression Analysis (LTEA) Assay for ATP-citrate lyase (ACLY) using HepaRG (AID 2283466). The settings on record: mRNA level, 48 h; actives raise or lower the signal. In short, it runs like this: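 HepaRG, 48 h exposure, 8-pt half-log dilutions (top 100 uM), 0.5% DMSO. Readout: ACLY mRNA, TaqMan qRT-PCR, housekeeping-normalized (ACTB/GAPDH/POLR2A). Bidirectional curve fit vs DMSO.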

Read-out in experiment [14]: Peroxisomal acyl-coenzyme A oxidase 1 (ACOX1) gene, ACOX1 (gene 51)
In words: LTEA_HepaRG_ACOX1: Life Technologies and Expression Analysis (LTEA) Assay for Peroxisomal acyl-coenzyme A oxidase 1 (ACOX1) gene using HepaRG (AID 2283467). As to conditions: mRNA level, 48 h; actives raise or lower the signal. In short, it runs like this:
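Measured by qRT-PCR against three housekeeping genes: ACOX1 transcript change in human HepaRG cells after 48 h dosing. Concentrations ran up to 100 uM in half-log steps. Curves were fitted bidirectionally relative to 0.5% DMSO.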

Read-out in experiment [15]: Alkaline Phosphatase, Placental (ALPP) gene, ALPP (gene 250)
In words: LTEA_HepaRG_ALPP: Life Technologies and Expression Analysis (LTEA) Assay for Alkaline Phosphatase, Placental (ALPP) gene using HepaRG (AID 2283468). The settings on record: mRNA level, 48 h; actives raise or lower the signal. In short, it runs like this: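 HepaRG cells plated 48 h, then exposed in duplicate for 48 h in serum-free induction medium to 8-point half-log series from 100 uM in 0.5% DMSO. ALPP mRNA by TaqMan qRT-PCR, normalized to ACTB/GAPDH/POLR2A; bidirectional fit versus DMSO.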

Read-out in experiment [16]: Bcl-2 (BAD) gene, BAD (gene 572)
In words: LTEA_HepaRG_BAD: Life Technologies and Expression Analysis (LTEA) Assay for Bcl-2 (BAD) gene using HepaRG (AID 2283469). As to conditions: mRNA level, 48 h; actives raise or lower the signal. In short, it runs like this:
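BAD transcript change, measured by qRT-PCR against three housekeeping genes and fitted in both directions relative to 0.5% DMSO, after 48 h chemical treatment of human HepaRG liver cells at concentrations up to 100 uM.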

Read-out in experiment [17]: adenosine kinase (ADK) gene, ADK (gene 132)
Briefly: LTEA_HepaRG_ADK: Life Technologies and Expression Analysis (LTEA) Assay for adenosine kinase (ADK) gene using HepaRG (AID 2283471). As to conditions: mRNA level, 48 h; actives raise or lower the signal. In short, it runs like this: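 ADK expression quantified by qRT-PCR, normalised to three housekeeping genes, after 48 h exposure of HepaRG cells to eight concentrations (top 100 uM, half-log steps, duplicate, 0.5% DMSO). Up- or down-regulation fitted relative to vehicle.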

Read-out in experiment [18]: Alpha-fetoprotein (AFP) gene, AFP (gene 174)
In words: LTEA_HepaRG_AFP: Life Technologies and Expression Analysis (LTEA) Assay for Alpha-fetoprotein (AFP) gene using HepaRG (AID 2283472). The settings on record: mRNA level, 48 h; actives raise or lower the signal. An outline of the steps:
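HepaRG, single lot; 48 h post-plating -> serum-free induction medium; cpd 8-pt, 100 uM top, half-log, 0.5% DMSO, duplicate, 48 h. RNA -> qRT-PCR AFP, norm ACTB/GAPDH/POLR2A. Bidirectional fit vs DMSO.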

The nature of experiment [19]: CEETOX_H295R_TESTO: CeeTox H295R High-throughput Steroidogenesis Assay for Testosterone (TESTO) (AID 2283457). As to conditions: actives raise or lower the signal. In short, it runs like this: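 H295R adrenal cells, passage ≤10, exposed to chemicals for 48 h. Testosterone in medium measured by MTBE extraction and HPLC-MS/MS against a 7-point standard curve. Bidirectional fit versus DMSO; MTT viability checked in the same wells.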

Read-out in experiment [20]: Bcl-2 (BAX) gene, BAX (gene 581)
Briefly: LTEA_HepaRG_BAX: Life Technologies and Expression Analysis (LTEA) Assay for Bcl-2 (BAX) gene using HepaRG (AID 2283470). As to conditions: mRNA level, 48 h; actives raise or lower the signal. In short, it runs like this: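 HepaRG (human liver), 48 h exposure, duplicate wells. 8-pt curve, half-log from 100 uM, 0.5% DMSO. BAX transcript by TaqMan qRT-PCR; ACTB/GAPDH/POLR2A normalization; gain or loss vs DMSO baseline.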

Active and inactive are the calls of the source. How the source made its calls: active means hit-call score of the fitted dose curve at least 0.9, where 1 is the maximum; inactive means score below 0.9.

Broad substrate specificity ATP-binding cassette transporter ABCG2 (Homo sapiens), sequence (Q9UNQ0 whole entry, looked up): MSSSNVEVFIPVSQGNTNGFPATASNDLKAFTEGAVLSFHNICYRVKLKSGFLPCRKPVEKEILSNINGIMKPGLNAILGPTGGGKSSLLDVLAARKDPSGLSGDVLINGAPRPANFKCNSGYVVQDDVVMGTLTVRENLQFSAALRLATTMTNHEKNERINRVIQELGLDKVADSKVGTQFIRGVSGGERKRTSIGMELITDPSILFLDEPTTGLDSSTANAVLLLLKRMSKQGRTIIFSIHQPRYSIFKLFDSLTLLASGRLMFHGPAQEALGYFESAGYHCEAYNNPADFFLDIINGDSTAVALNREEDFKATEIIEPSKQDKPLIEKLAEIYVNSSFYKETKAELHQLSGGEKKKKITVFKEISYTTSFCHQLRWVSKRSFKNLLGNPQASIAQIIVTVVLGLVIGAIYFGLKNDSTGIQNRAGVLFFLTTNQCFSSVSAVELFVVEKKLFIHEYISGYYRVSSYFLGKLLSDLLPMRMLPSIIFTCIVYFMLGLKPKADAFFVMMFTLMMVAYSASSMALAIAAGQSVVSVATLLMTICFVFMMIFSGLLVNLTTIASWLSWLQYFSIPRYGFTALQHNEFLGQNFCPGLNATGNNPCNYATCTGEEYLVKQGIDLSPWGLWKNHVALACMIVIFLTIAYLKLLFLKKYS

As usually defined, the AC50 is the concentration giving half of the maximal activity seen. With `Cn1cc(-c2ccccc2)c(=O)c(-c2cccc(C(F)(F)F)c2)c1`, the call in experiment [1], in experiment [4], in experiment [5], in experiment [6], in experiment [8] and in [9] was inactive. In addition, the outcome in experiment [10], in [13], in experiment [14], in experiment [16], in [17] and in [18] was inactive. Besides, the AC50 in experiment [2] is 32.6 µM (active); in experiment [3], 9.92 µM (active); in experiment [7], 7.25 µM (active); in [11], 5.1 µM (active); in experiment [12], 10.6 µM (active); in experiment [15], 50 µM (active).
`Nc1ccc(Cl)cc1N`: the AC50 in experiment [1] is 23.1 µM (active); in experiment [2], 1.81 µM (active); in experiment [3], 33.1 µM (active); in [4], 29.4 µM (active); in experiment [5], 13.3 µM (active); in experiment [6], 21.5 µM (active). Besides, the AC50 in experiment [8] was 13.3 µM (active); in experiment [9], 35.8 µM (active); in experiment [10], 19 µM (active); in [11] it was 37.3 µM (active); in experiment [20], 13.2 µM (active); in experiment [18] it was 22.5 µM (active). Besides, the molecule was called inactive in experiment [19], in experiment [12], in [13], in experiment [15] and in experiment [16].
As to `CCCCCCCCOC(=O)c1ccc(C(=O)OCCCCCCCC)c(C(=O)OCCCCCCCC)c1`, the call in [1], in [3], in experiment [4], in experiment [5], in [6] and in [9] was inactive. In addition, the outcome in experiment [10], in [11], in experiment [12], in [13], in experiment [15] and in experiment [16] was inactive. In addition, the outcome in experiment [20], in experiment [17] and in experiment [18] was inactive. In addition, the AC50 in experiment [2] is 50.5 µM (active).
As to `Nc1ccc([N+](=O)[O-])cc1`, the outcome in experiment [1], in [3], in experiment [4], in experiment [5], in experiment [6] and in experiment [9] was inactive. Moreover, the outcome in experiment [10], in [11], in [12], in [13], in [14] and in experiment [15] was inactive. The outcome in experiment [16], in experiment [17] and in experiment [18] was inactive. In addition, in experiment [2], the AC50 was 50 µM (active).
